# Source: PubChem BioAssay
# HSP90 inh = HSP90 inhibitors, primary screen, cell lysate, luminescence; Heat shock protein HSP 90 (rabbit reticulocyte lysate; luciferase refolding); Rabbit reticulocyte lysate, luciferase refolding luminescence, 3 h; inhibition, % at 5.6 µM; 290,000 compounds, 0.91% hits;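 active = inhibition above the screen-wide mean plus 3 SD, computed separately per campaign, cut at about 16% in these data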;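 note: 0% = DMSO wells and 100% = 60 µM geldanamycin wells; inhibitors lower the luminescence because luciferase stays unfolded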
# DAX1 inh = DAX1 (NR0B1) inhibitors, primary screen, cell-based, HEK293, Gal4-DAX1, luciferase luminescence; AID 504766, 2011; HEK293 Gal4-DAX1 luciferase reporter; inhibition, % at 6.75 µM; 340,000 compounds, 0.99% hits; Nuclear receptor subfamily 0 group B member 1 (Homo sapiens), P51843;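 active = inhibition above the mean over all tested compounds plus 3 SD, cut at about 4.2% in these data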;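 note: 0% = DAX1-transfected cells with DMSO and 100% = empty-vector control cells with DMSO; inhibition shows as a rise in luminescence from relieved DAX1 repression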
# HSF1 inhib = HSF1 inhibitors in luciferase reporter cells, primary screen, cell-based, NIH3T3, luminescence; NIH3T3-HGL HSE-luciferase, MG132-induced, luminescence 8 h; active compounds read low; activity change, negative = inhibition, % at 7.5 µM (by protocol); 300,000 compounds, 0.77% hits;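 active = more than half of replicate wells show activity change below -50%, luminescence cut by over half; inconclusive = some wells, but at most half, below -50%; inactive = no replicate well below -50%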;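 note: luciferase reports HSF-1 transcriptional activity via heat shock element; 0% = median of DMSO wells and -100% = zero luminescence signal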
# AHR activator = AHR activators, primary screen, cell-based, luminescence, luciferase reporter, human. Aryl hydrocarbon receptor (Homo sapiens), P35869. AHR-responsive luciferase reporter cells. activation, % at 5 µM. 320,000 compounds, 2.5% hits; in the data active = activation above about 47%;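 note: 0% = vehicle wells and 100% = reference agonist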
# HSF-1 act = HSF-1 activators, primary screen, NIH3T3-HGL cells, MG132 stress, luminescence, single point. activation, % at 9 µM. 300,000 compounds, 1.7% hits. NIH3T3-HGL HSF-1 luciferase reporter, 8 h; 100% = twice DMSO control signal. AID 504408, 2011;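 active = mean replicate activation of at least 50% with a set share of replicates each reaching 50%; inconclusive = only one of those two conditions met; inactive = mean below 50% and too few replicates reaching it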;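 note: 0% = median of the neutral control wells and 100% = twice that signal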
# GAA850 FXN act = FXN promoter activators, primary screen, cell-based, luciferase luminescence, HEK293 lucGAA850 | HEK293 lucGAA850 FXN promoter luciferase reporter, 24 h; percent of 10 µM SAHA response | activation, % at 6 µM | 360,000 compounds, 0.56% hits | AID 540364, 2011;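 active = activation above the average of all compounds screened plus 3 SD, cutoff fixed separately per campaign, cut at about 7.5% in these data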;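 note: 0% = DMSO wells and 100% = 10 µM SAHA wells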
# HSP90 confirm = HSP90 inhibitors, confirmation, cell lysate, luminescence | shares compounds with HSP90 inh | rabbit reticulocyte lysate, luciferase refolding luminescence, 3 h | inhibition, % at 5.9 µM | 2,300 compounds, 64% hits | AID 1846, 2009; in the data active = inhibition above about 18%;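 note: 0% = vehicle wells and 100% = reference inhibitor wells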
# luciferase ctr = firefly luciferase inhibitors, HSP90 counter-screen, confirmation, artefact control for HSP90 inhibitor project, biochemical, luminescence, triplicate; shares compounds with HSP90 inh; purified native firefly luciferase; inhibition, % at 5.9 µM; 2,300 compounds, 48% hits;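 active = inhibition above the mean inhibition of all tested sample wells plus 3 SD, cut at about 10% in these data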;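 note: 0% = DMSO with luciferase and 100% = wells lacking luciferase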
# Target sequence (P08659 whole entry, looked up): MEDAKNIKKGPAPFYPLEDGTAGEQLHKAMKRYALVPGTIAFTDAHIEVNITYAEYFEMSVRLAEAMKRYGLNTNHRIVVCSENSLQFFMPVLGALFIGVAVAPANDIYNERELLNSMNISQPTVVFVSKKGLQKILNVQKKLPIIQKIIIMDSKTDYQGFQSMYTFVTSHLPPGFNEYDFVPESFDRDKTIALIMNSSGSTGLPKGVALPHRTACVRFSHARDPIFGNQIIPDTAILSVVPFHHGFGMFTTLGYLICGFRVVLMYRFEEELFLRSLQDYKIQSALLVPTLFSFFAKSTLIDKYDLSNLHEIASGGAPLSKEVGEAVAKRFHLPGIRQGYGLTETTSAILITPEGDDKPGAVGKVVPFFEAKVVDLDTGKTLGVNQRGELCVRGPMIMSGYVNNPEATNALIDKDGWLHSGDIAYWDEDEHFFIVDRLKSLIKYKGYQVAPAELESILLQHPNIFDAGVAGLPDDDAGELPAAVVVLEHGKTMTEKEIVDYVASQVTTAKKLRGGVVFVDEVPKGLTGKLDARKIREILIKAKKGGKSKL
# * = called active by the depositor; ? = inconclusive; . = no result given. Most compounds without a hit are left out; they make up all but 5.9% or so of the library.
SMILES,HSP90 inh,DAX1 inh,HSF1 inhib,AHR activator,HSF-1 act,GAA850 FXN act,HSP90 confirm,luciferase ctr
COC(=O)c1ccc(N/C=C/C(=O)c2ccccc2)cc1,21*,4.5*,1,-1,-21,3,52*,3
CC(C)c1ccc(CNC(=O)C2(C)CCCN2C)cc1 (stereo unspecified),.,.,.,.,.,1,.,.
O=C(Cc1cccc(NC(=O)C2CCCN(C(=O)C3CC3)C2)c1)Nc1ccc(C(=O)N2CCOCC2)cc1 (stereo unspecified),.,-2,.,.,.,2,.,.
COc1ccccc1NC(=O)c1oc2ccccc2c1NC(=O)c1cc(OC)c(OC)c(OC)c1,1,-1,2,21,-11,1,.,.
C/C(=N\NC(=O)c1cc2ccccc2cc1O)c1ccc(C)o1,0,3,45,15,25,0,.,.
CCOc1ccccc1N=C1SCC(C)N1C(=O)C1CCN(c2ncnc3sc(C)c(C)c23)CC1 (stereo unspecified),.,0,.,.,.,0,.,.
COc1ccc(NC(=O)C2(C)Cc3c(-c4cccc(C(F)(F)F)c4)ccnc3O2)cc1OC (stereo unspecified),.,.,.,.,.,-2,.,.
COc1ccc(/C=C(/NC(=O)c2ccco2)C(=O)N2CCOCC2)cc1,1,1,-14,3,5,0,.,.
Cc1ccc(Nc2nc(-c3sc(N)nc3C)cs2)cc1,39*,2,-7,.,-6,4,-2,-18
CN(C)c1ccc(/C=C/c2nc3ccccc3s2)cc1,76*,-3,-80*,-6,-82,-13,92*,90*
Nn1cnnc1N/N=C\c1ccc(-c2ccccc2[N+](=O)[O-])o1,76*,-3,14,.,38,-4,-2,-4
CCOC(=O)C1CCN(CCC(=O)Nc2cccc(Cl)c2)CC1,2,1,0,1,0,0,.,.
COCCNS(=O)(=O)c1cc(OC)c(Cl)cc1Cl,17*,.,-30,.,-43,.,3,-3
CCOC(=O)Cc1csc(NC(=S)NC(=O)c2ccc(C)cc2)n1,36*,-2,-39,-18,-39,-7,40*,-14
O=C(Nc1cccc(O)c1)c1cc(-c2ccccc2Cl)on1,41*,-3,-58*,-4,-67,-1,63*,48*
CC(=O)Nc1cccc(-c2ccnc3c2CC(C)(C(=O)Nc2ccc4c(c2)OCO4)O3)c1 (stereo unspecified),.,.,.,.,.,0,.,.
CC(C)[C@@H](C(=O)NCC1CCCO1)N1C(=O)N2CCc3c([nH]c4ccccc34)[C@@]2(C)C1=O (stereo partly specified),-3,3,5,4,10,-2,.,.
Cc1c(C)c2ccc(OCc3ccc(C(=O)O)o3)c(C)c2oc1=O,75*,-2,-14,-1,-19,1,87*,45*
CCOc1ccc(C(=O)NCCc2ccccc2)cc1,23*,-2,1,-6,24,-4,66*,55*
O=C(NCCCNC(=O)c1ccc(-c2cc(Cl)ccc2Cl)o1)c1cnccn1,-2,-1,-2,-3,-12,2,.,.
Cc1cc(NC(=O)CSc2nnnn2-c2ccccc2)no1,3,1,10,3,18,3,.,.
Cc1cccc(-c2cc3nc(C)c(C)c(NCCCn4ccnc4)n3n2)c1,19*,-2,-2,12,2,5,2,-5
C[C@@H]1CN([C@@H](C)CO)C(=O)CCCn2nncc2CO[C@H]1CN(C)S(=O)(=O)c1ccccc1C#N,.,2,.,.,.,1,.,.
O=C1N/C(=C\c2nc3ccccc3s2)c2ccccc21,21*,.,-6,12,12,.,53*,25*
O=C(O)CCc1ccc(-c2ccccc2)n1CC(=O)O,1,0,-8,-1,9,-2,.,.
SMILES,HSP90 inh,DAX1 inh,HSF1 inhib,AHR activator,HSF-1 act,GAA850 FXN act,HSP90 confirm,luciferase ctr
COc1cc([N+](=O)[O-])ccc1NC(=S)NNC(=O)c1ccc2c(c1)OCO2,1,0,-3,39,-14,-1,.,.
COC(=O)c1cc(C)nc2c1C(=O)C(=O)C=C2N1CCOCC1,45*,-7,4,-1,30,-13,91*,-3
O=C(Nc1cccc(Cl)c1)Nc1ccccc1C(=O)O,11,-1,8,17,5,4,.,.
Cc1cc(NC(=O)CCC(=O)N(CC(C)C)C(C(=O)NC(C)(C)C)c2ccccc2Cl)no1 (stereo unspecified),4,-1,4,3,10,1,.,.
Cc1ccc(-c2nc3ccc(Cl)cc3n2OC(C)C(=O)O)cc1 (stereo unspecified),62*,2,9,6,21,7,-5,-23
COc1ccc(NC(=O)C(c2ccccc2)N2CCN(c3ccccn3)CC2)cc1Cl (stereo unspecified),-3,0,-3,3,14,-2,.,.
COc1ccc(-n2c(C)cc(-c3csc(NC(=O)c4ccc(S(=O)(=O)N(C)C)cc4)n3)c2C)cc1,20*,-1,-54*,4,-66,2,39*,-6
Cc1cc(/C=N/Nc2nc(N)ncc2[N+](=O)[O-])c(C)n1-c1ccccc1F,78*,.,-4,-6,-7,.,94*,89*
COCC(=O)N[C@@H]1c2ccccc2CC[C@@H]1OCc1ccccc1,.,-2,.,.,.,0,.,.
CC1CCCCN1C(=S)NC(=O)c1cc(Br)ccc1Cl (stereo unspecified),.,0,.,2,.,0,.,.
CCCC(C(=O)NCCC(C)C)N(Cc1ccccc1Cl)C(=O)c1snc(C(N)=O)c1N (stereo unspecified),17*,-1,4,1,10,-1,2,-5
CCn1c(SCC(=O)N2CCC(C)CC2)nc2c(c1=O)SCC2,0,0,-10,-1,1,3,.,.
Cc1cc2nc(-c3ccc[nH]c3=O)[nH]c2cc1C,68*,-5,-10,1,-3,-4,80*,65*
CC(C)N(C(=O)Nc1ccc2nsnc2c1)C(C)C,29*,.,-6,14,15,.,8,-2
O=[N+]([O-])c1ccc(S(=O)(=O)N2CCN=C2SCc2ccc(F)cc2)cc1,35*,2,1,-1,0,1,70*,-4
CSCCC(NC(=O)c1ccccc1Cl)C(=O)NNC(=O)c1ccncc1 (stereo unspecified),.,-1,-29,2,-39,0,.,.
CCOc1cccc(C2/C(=C(/O)c3ccc4c(c3)CC(C)O4)C(=O)C(=O)N2CCN2CCOCC2)c1 (stereo unspecified),1,1,1,1,6,-1,.,.
O=C(COC(=O)/C=C/c1ccccc1[N+](=O)[O-])Nc1ccc(S(=O)(=O)N2CCOCC2)cc1,.,0,.,9,.,0,.,.
Cc1ccc(CCNC(=O)C2CCC(=O)N(CC3CCCCC3)C2)cc1 (stereo unspecified),3,0,1,0,34,-2,.,.
